Here are results for 8 molecules from PubChem BioAssay (NCI).

What all share (assay): NCI-60 one-dose screen, 48 h (100 = growth as untreated, 0 = no growth, -100 = all killed)
The test system of one assay is SK-MEL-2 melanoma. To be noted: 10 µM unless noted.
Another assay deals with EKVX NSCLC. To be noted: 10 µM unless noted.
In a further assay the test system is SN12C renal. To be noted: 10 µM unless noted.
In another assay the test system is UO-31 renal. To be noted: 10 µM unless noted.
The subject of the next assay is TK-10 renal. To be noted: 10 µM unless noted.
Another assay has as its system ACHN renal. To be noted: 10 µM unless noted.
Another assay relates to A498 renal. To be noted: 10 µM unless noted.
A further assay has as its system CCRF-CEM leukemia. To be noted: 10 µM unless noted.
The test system of a further assay is MOLT-4 leukemia. To be noted: 10 µM unless noted.
In another assay the test system is SR leukemia. To be noted: 10 µM unless noted.
The subject of another assay is RPMI-8226 leukemia. To be noted: 10 µM unless noted.
The test system of another assay is OVCAR-8 ovarian. To be noted: 10 µM unless noted.
In another assay the test system is OVCAR-5 ovarian. To be noted: 10 µM unless noted.
Another assay deals with OVCAR-4 ovarian. To be noted: 10 µM unless noted.
In the next assay the test system is SK-OV-3 ovarian. To be noted: 10 µM unless noted.
The subject of the next assay is IGROV1 ovarian. To be noted: 10 µM unless noted.
In a further assay the test system is HS 578T breast. To be noted: 10 µM.
For another assay, the system named is NCI/ADR-RES ovarian. To be noted: 10 µM unless noted.
In a further assay the test system is OVCAR-3 ovarian. To be noted: 10 µM unless noted.
The subject of a further assay is CAKI-1 renal. To be noted: 10 µM unless noted.

This is part of a sample that, as a whole, favours compounds with a hit. Of some 83,000 tested, about 20% had one in any assay.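 Cell lines were cultured in 96-well plates, exposed to a single compound concentration, and assessed for percent growth 48 hours later.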 Values without a mark were called inactive. Calls of active or inactive are those of the source. The calls were made as follows: active = growth percent below 10; inactive = the rest.

For `COC(=O)c1ccc(NC(N)=NCCC(C)(C)c2ccc(C(F)(F)F)cc2)nc1`, the growth in the assay on SK-MEL-2 melanoma was 70.3%; in the assay with EKVX NSCLC, 20.3%; with SN12C renal, 53.4%; with UO-31 renal it was 34.2%; in the assay on TK-10 renal, 49.6%; in the assay on ACHN renal it was 65.2%. Besides, the growth was 51.8% in the assay on A498 renal; 34.2% with CCRF-CEM leukemia; 4.23% (active) in the assay with MOLT-4 leukemia; -22.2% (active) in the assay with SR leukemia; -48.8% (active) in the assay on RPMI-8226 leukemia; 50.1% with OVCAR-8 ovarian. Further, the growth with OVCAR-5 ovarian was 74.2%; in the assay with OVCAR-4 ovarian, 31.6%; in the assay with SK-OV-3 ovarian it was 60.2%; with IGROV1 ovarian, 54.7%; in the assay with HS 578T breast, 75.5%; in the assay with NCI/ADR-RES ovarian it was 36.6%.
For `CCN(CC)CCCC(C)Nc1cnc(C(=O)Nc2cc(C)cc3cccnc23)cn1` (stereo not drawn), the growth in the assay with SK-MEL-2 melanoma is 104%; in the assay with EKVX NSCLC, 77.8%; in the assay with SN12C renal, 77.9%; with UO-31 renal, 63.3%; in the assay with TK-10 renal, 86.9%; in the assay with ACHN renal, 77.9%. Besides, the growth was 70.3% in the assay with A498 renal; 54.2% in the assay with CCRF-CEM leukemia; 46.5% with MOLT-4 leukemia; 81.9% in the assay with SR leukemia; 78% in the assay with RPMI-8226 leukemia; 86.9% in the assay on OVCAR-8 ovarian. Further, the growth in the assay with OVCAR-5 ovarian was 97.6%; in the assay on OVCAR-4 ovarian it was 58.8%; in the assay on SK-OV-3 ovarian, 104%; with IGROV1 ovarian it was 68.7%; with OVCAR-3 ovarian, 20.5%; in the assay with NCI/ADR-RES ovarian it was 92.7%.
Take `COc1ccc(-c2oc(=O)ccc2-c2cc(OC)c(OC)c(OC)c2)cc1F`: the growth in the assay on SK-MEL-2 melanoma is 92.8%; in the assay on EKVX NSCLC it was 99.6%; in the assay with SN12C renal, 87.9%; in the assay with UO-31 renal, 47.3%; in the assay on TK-10 renal, 88.2%; with ACHN renal it was 87.1%. Moreover, the growth is 83.4% with A498 renal; 57.6% with CCRF-CEM leukemia; 83.6% with MOLT-4 leukemia; 7.57% (active) in the assay on SR leukemia; 80.8% in the assay with RPMI-8226 leukemia; 79.9% in the assay with OVCAR-8 ovarian. Moreover, the growth is 69.2% in the assay on OVCAR-5 ovarian; 105% in the assay on OVCAR-4 ovarian; 106% in the assay on SK-OV-3 ovarian; 80.4% in the assay on IGROV1 ovarian; 107% with OVCAR-3 ovarian; 57.9% in the assay with NCI/ADR-RES ovarian.
On to `COCCCNCC(=O)Nc1c(C)cccc1C`, for which the growth was 112% in the assay on SK-MEL-2 melanoma; 104% in the assay on EKVX NSCLC; 104% with SN12C renal; 88.4% with UO-31 renal; 113% in the assay on TK-10 renal; 102% in the assay with ACHN renal. Besides, the growth in the assay with A498 renal is 110%; in the assay with CCRF-CEM leukemia it was 98.6%; in the assay with MOLT-4 leukemia, 103%; with SR leukemia, 100%; in the assay with RPMI-8226 leukemia it was 108%; with OVCAR-8 ovarian, 107%. In addition, the growth was 104% with OVCAR-5 ovarian; 111% with OVCAR-4 ovarian; 112% with SK-OV-3 ovarian; 140% in the assay with IGROV1 ovarian; 122% with OVCAR-3 ovarian; 124% in the assay on HS 578T breast. In addition, in the assay on NCI/ADR-RES ovarian, the growth was 105%.
Turning to `Oc1ccc(-c2cnc(-c3ccccc3)[nH]2)c(O)c1`, the growth in the assay on SK-MEL-2 melanoma is 137%; in the assay with EKVX NSCLC it was 107%; in the assay with SN12C renal, 91.6%; with UO-31 renal, 88.7%; in the assay with TK-10 renal it was 112%; in the assay on ACHN renal, 109%. For the same molecule, the growth in the assay on A498 renal is 110%; in the assay with CCRF-CEM leukemia it was -41.7% (active); in the assay on MOLT-4 leukemia, 94%; in the assay with SR leukemia, 40.2%; in the assay on RPMI-8226 leukemia, 38.7%; with OVCAR-8 ovarian, 119%. Moreover, the growth with OVCAR-5 ovarian is 116%; with OVCAR-4 ovarian, 106%; in the assay with SK-OV-3 ovarian, 113%; in the assay on IGROV1 ovarian, 94.3%; with OVCAR-3 ovarian it was 107%; in the assay on HS 578T breast, 97.7%. Also, the growth in the assay with NCI/ADR-RES ovarian is 113%.
As for `CC(=O)c1nn(-c2ccccc2)/c(=N\N=C\c2coc3ccc(F)cc3c2=O)s1`, the growth was 107% in the assay with SK-MEL-2 melanoma; 81.6% in the assay on EKVX NSCLC; 97.6% in the assay on SN12C renal; 69.6% in the assay on UO-31 renal; 163% in the assay with TK-10 renal; 94% in the assay on ACHN renal. Also, the growth with A498 renal was 125%; in the assay on CCRF-CEM leukemia, 97.2%; in the assay with MOLT-4 leukemia, 100%; in the assay with SR leukemia, 96.2%; in the assay with RPMI-8226 leukemia, 91.9%; in the assay on OVCAR-8 ovarian it was 107%. For the same molecule, the growth is 110% with OVCAR-5 ovarian; 108% in the assay on OVCAR-4 ovarian; 98.9% with SK-OV-3 ovarian; 87.2% in the assay with IGROV1 ovarian; 111% with OVCAR-3 ovarian; 95.1% in the assay on HS 578T breast. Moreover, the growth in the assay with NCI/ADR-RES ovarian is 104%.
On to `CN(C)c1ccc(/C=C(\C#N)c2nc3ccccc3n2C)cc1`, for which the growth with SK-MEL-2 melanoma was 46.6%; in the assay with EKVX NSCLC, 28.3%; with SN12C renal it was 54%; in the assay on UO-31 renal, 46.2%; in the assay on TK-10 renal it was 37.7%; with ACHN renal, 55.3%. The growth in the assay with CAKI-1 renal is 13.7%; with CCRF-CEM leukemia it was 31.2%; in the assay on MOLT-4 leukemia, 29.5%; in the assay with SR leukemia, 29.2%; in the assay on RPMI-8226 leukemia it was 15.8%; with OVCAR-8 ovarian, 40.3%. The growth in the assay on OVCAR-5 ovarian was 64.3%; in the assay with OVCAR-4 ovarian, 55.2%; in the assay on SK-OV-3 ovarian, 34.8%; with IGROV1 ovarian, 32.3%; in the assay on OVCAR-3 ovarian, -8.87% (active); in the assay with NCI/ADR-RES ovarian it was 27.6%.
On to `CC(=O)N[C@@H](CCC(N)=O)C(=O)O`, for which the growth in the assay on SK-MEL-2 melanoma was 118%; in the assay with EKVX NSCLC it was 107%; with SN12C renal, 85.7%; in the assay with UO-31 renal, 65.7%; in the assay with TK-10 renal, 107%; in the assay with ACHN renal, 94.7%. The growth in the assay on CAKI-1 renal is 73.8%; in the assay on A498 renal, 86.6%; with MOLT-4 leukemia, 95.3%; in the assay with SR leukemia, 104%; in the assay on RPMI-8226 leukemia, 107%; with OVCAR-8 ovarian, 98.8%. Further, the growth in the assay on OVCAR-5 ovarian is 111%; with OVCAR-4 ovarian it was 111%; in the assay on SK-OV-3 ovarian it was 96.7%; with IGROV1 ovarian, 84.9%; in the assay on OVCAR-3 ovarian, 102%; in the assay on HS 578T breast, 81.7%. Further, the growth in the assay on NCI/ADR-RES ovarian is 98.9%.
